Active and inactive are the calls of the source.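 Rule for the calls: active = fitted half-maximal effect concentration at or below the top concentration tested; inactive = the rest.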
experiment: TCF/LEF reporter activation, dose response, orthogonal assay for GSK3b inhibitor project, cell-based, HEK293T, firefly luciferase, dry powder (AID 624086); details: 24 h; series mostly up to 26 µM; activity change, negative = inhibition: at the top concentration

Activity change, negative = inhibition, inactive:
COc1cccc(-c2nn(-c3ccccc3)cc2/C=N/O)c1 0.588%, COc1ccccc1/C=C1\C(=O)CC(C)(C)CC1=Nc1cc(C(F)(F)F)[nH]n1 0%, Cc1[nH]nc2c1[C@@H](c1cccs1)C1=C(CC(C)(C)CC1=O)N2 0%, Cc1[nH]nc2c1C(C)C1=C(CC(C)(C)CC1=O)N2 (stereo unspecified) -0.0284%, CC1(C)CC(=O)C2=C(C1)Nc1n[nH]c(C(F)(F)F)c1C2c1cc(F)ccc1C(F)(F)F (stereo unspecified) 1.02%, Cc1[nH]nc2c1C(C1CCCCC1)C1=C(CC(C)(C)CC1=O)N2 (stereo unspecified) -0.188%, O/N=C/c1cn(-c2ccccc2)nc1-c1ccc(F)cc1 -4.44%, Cc1[nH]nc2c1C(c1ccc(C#N)cc1)C1=C(CC(C)(C)CC1=O)N2 (stereo unspecified) 3.06%, COc1ccccc1[C@H]1C2=C(CC(C)(C)CC2=O)Nc2n[nH]c(C(F)(F)F)c21 -2.25%, Cc1[nH]nc2c1C(c1cccs1)C1C(=O)CC(C)(C)CC1=N2 (stereo unspecified) -1.06%, Cc1[nH]nc2c1C(c1ccc(Br)cn1)C1=C(CC(C)(C)CC1=O)N2 (stereo unspecified) -0.483%, O/N=C/c1cn(-c2ccccc2)nc1-c1ccc(Cl)cc1 0%, CC(C)COc1ccc(-c2nn(-c3ccccc3)cc2/C=N/O)cc1 0%, COc1ccccc1C1C2=C(CC(C)(C)CC2=O)Nc2n[nH]c(C(C)(C)C)c21 (stereo unspecified) 0.194%, COc1ccccc1C1C2=C(CC3(CCCCC3)CC2=O)Nc2n[nH]c(C)c21 (stereo unspecified) -0.39%, Cc1[nH]nc2c1C(c1ccc(F)cc1Cl)C1=C(CC(C)(C)CC1=O)N2 (stereo unspecified) 0.588%, Cc1ccc(-c2nn(-c3ccccc3)cc2/C=N/O)cc1 -0.588%, COc1ccc(-c2nn(-c3ccccc3)cc2C(=O)N(C)C)cc1 0%, COc1ccc(-c2nn(-c3ccccc3)cc2/C=N/O)cc1OC -1.01%, COc1ccccc1C1C2=C(CC(C)(C)CC2=O)Nc2n[nH]c(C(C)C)c21 (stereo unspecified) -0.468%, CC1(C)CC(=O)C2=C(C1)Nc1n[nH]c(C(F)(F)F)c1C2c1c(F)cccc1F (stereo unspecified) -2.81%, Cc1[nH]nc2c1C(c1ccc(Cl)s1)C1=C(CC(C)(C)CC1=O)N2 (stereo unspecified) 0%, Cc1[nH]nc2c1C(c1ccc(C(F)(F)F)cc1)C1=C(CC(C)(C)CC1=O)N2 (stereo unspecified) -0.0415%, Cc1cccc(C2C3=C(CC(C)(C)CC3=O)Nc3n[nH]c(C)c32)c1 (stereo unspecified) -1.07%, Cc1[nH]nc2c1C(c1ccc(Cl)cc1)C1=C(CC(C)(C)CC1=O)N2 (stereo unspecified) 0%, COc1ccccc1[C@@H]1C2=C(CC(C)(C)CC2=O)Nc2n[nH]c(C)c21 -0.562%, COc1ccccc1C1C2=C(CC(C)(C)CC2=O)Nc2ccccc21 (stereo unspecified) 0.0477%, Cc1[nH]nc2c1C(c1ccsc1)C1=C(CC(C)(C)CC1=O)N2 (stereo unspecified) 0%, COc1ccc(-c2nn(-c3ccccc3)cc2CO)cc1 1.06%, O/N=C/c1cn(-c2ccccc2)nc1-c1ccc2c(c1)OCCO2 0.588%, Cc1[nH]nc2c1C(c1ccccn1)C1=C(CC(C)(C)CC1=O)N2 (stereo unspecified) -0.483%
